Sm TGR block = blocks Schistosoma mansoni thioredoxin glutathione reductase | purified TGR, DTNB reduction, TNB absorbance 405 nm | Potency, µM (titrated, usually from 114 µM), usual class: inhibitors | 360,000 compounds, 3% hits | AID 485364; further: nearly all actives have a fitted effect of over 60% in size
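TGR 20 nM + NADPH 100 uM (dispensed conc.), cpd preinc 15 min RT; start with NADPH (500 uM addition) then DTNB (15 mM addition). Kinetic TNB absorbance, 405 nm filter. Four-parameter Hill fit across titration.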
AmpC no deterg = blocks E. coli AmpC beta-lactamase in detergent-free assay; P00811; AmpC nitrocefin hydrolysis, absorbance 480 nm, 0.0001% Triton; Potency, µM (series often up to 57.1 µM), hits mostly inhibitors; 330,000 compounds, 0.52% hits; further: nearly all actives have a fitted effect of over 20% in size
Target sequence (P00811 whole entry, looked up): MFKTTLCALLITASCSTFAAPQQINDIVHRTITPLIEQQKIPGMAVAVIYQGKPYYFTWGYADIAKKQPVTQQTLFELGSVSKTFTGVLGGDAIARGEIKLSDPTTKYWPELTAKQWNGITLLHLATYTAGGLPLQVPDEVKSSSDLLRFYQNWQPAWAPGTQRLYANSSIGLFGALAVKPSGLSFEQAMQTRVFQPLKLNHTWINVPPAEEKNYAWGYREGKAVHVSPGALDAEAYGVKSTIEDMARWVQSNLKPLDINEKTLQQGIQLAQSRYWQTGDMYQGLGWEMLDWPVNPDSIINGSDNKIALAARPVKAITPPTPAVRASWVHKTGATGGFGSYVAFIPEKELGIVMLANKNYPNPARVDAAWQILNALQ
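AmpC (5.3 nM in the dispensed reagent) in 20 mM phosphate pH 7.0 with 0.01% (detergent screen) or 0.0001% Triton X-100 was preincubated with compounds for 15 min at room temperature. Nitrocefin was then added from an 800 uM solution, and hydrolysis was followed at 480 nm.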
AmpC inh detg = blocks E. coli AmpC beta-lactamase in detergent assay; P00811; Potency, µM (doses to about 114 µM), most hits filed as inhibitors; AmpC hydrolysis of nitrocefin, absorbance 480 nm, 0.01% Triton; AID 485294; 370,000 compounds, 0.041% hits; further: nearly all actives have a fitted effect of over 25% in size
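20 mM phosphate pH 7.0 + 0.01% (detergent screen) or 0.0001% Triton X-100; 5.3 nM AmpC reagent; cpd preinc 15 min RT; nitrocefin (800 uM stock) to start; A480 q20 s × 4 min; Activity was normalised to no-enzyme and no-compound control wells.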
Of the large screens only hits and unclear results are named; the others gave an inactive call. Sampled rows, rich in hits. Any-hit rate of the full collection: about 3.3%. The call rests on the fitted dose curve; in most records, active means well fitted curve in the direction sought with a large enough effect; inconclusive means small, poorly fitted or top-dose-only effect, or another doubt; inactive means no such curve, though single readings can be large; an effect the other way counts as inactive or inconclusive.

CCOc1ccc(N2C(=O)CC(SCc3nc4ccccc4[nH]3)C2=O)cc1 (configuration not stated)	Sm TGR block 45µM
CCc1ccccc1NC(=O)Nc1cc(C(=O)NCc2cccc(F)c2)ccc1N1CCCC1	none (no result: AmpC no deterg)
CCN1/C(=C/C=C/c2sc3ccccc3[n+]2CC)Sc2ccccc21	AmpC inh detg inconclusive
CCN(CC)C(=O)CCCc1c[nH]c2ccccc12	none (no result: Sm TGR block)
Cc1ccc(CSc2nc3ccccc3c(=O)n2Cc2ccco2)cc1	Sm TGR block inconclusive
Cc1oc(-c2ccc(Cl)cc2)cc1C(=O)O	none
Cc1cc(/C=N/Nc2ccc([N+](=O)[O-])cn2)c(C)n1-c1ccc(C(=O)O)cc1	Sm TGR block 35µM
Cc1c(O)c(CN2CCCC2)cc2c1oc(=O)c1ccccc12	Sm TGR block 50.1µM, AmpC inh detg inconclusive
CC(C)Oc1ccc(CNC(=O)CN2C(=O)c3cccnc3Oc3ccc(Cl)cc32)cc1	none (no result: AmpC no deterg)
N#CC1=C2SCN(C3CCCCC3)CN2C(=O)CC1c1ccc(Br)cc1 (configuration not stated)	Sm TGR block 10µM (no result: AmpC no deterg)
C#CCOCCOCCOCCNc1nc(N2CCN(C(=O)[C@H]([C@@H](C)CC)n3cc([C@@H](N)Cc4ccc(O)cc4)nn3)CC2)nc(N2CCN(C(=O)[C@H](CCCCN)n3cc([C@@H](N)C(C)CC)nn3)CC2)n1 (some centres not stated)	none
CC(C)OCCCNC1=C(Cl)C(=O)c2ccccc2C1=O	none
COc1ccc(CNC(=O)c2cc3c(=O)oc4ccc(C)cc4c3s2)c(OC)c1	none (no result: AmpC no deterg)
O=C(CSc1cn(CC(=O)N2CCCCC2)c2ccccc12)NCc1ccc(F)cc1	none (no result: AmpC no deterg)
COc1ccccc1Nc1nc(N)nc(CN2CCOCC2)n1	Sm TGR block inconclusive, AmpC inh detg inconclusive
O=C(NCc1ccccc1)C1(CC2CC(c3ccccc3)=NO2)CCNCC1 (configuration not stated)	Sm TGR block 50.1µM
CC1CCN(C2CC(=O)N(c3ccc(Br)cc3Br)C2=O)CC1 (configuration not stated)	Sm TGR block 20µM
O=C(NC1CCCCC1)C(=O)c1c(-c2ccccc2)[nH]c2ccccc12	AmpC no deterg 13µM
Cc1ccc(-c2nc3ncccn3c2Nc2ccccc2C)o1	Sm TGR block 40µM
N#Cc1cc(C(=O)c2cc(Br)ccc2O)cn(C2CCCCC2)c1=O	none
COc1ccc2c(c1)O/C(=C\c1ccco1)C2=O	Sm TGR block 7.9µM
CCc1ccc(CNC(=O)c2cnc3sc(N4CCCC4)nn3c2=O)cc1	none (no result: AmpC no deterg)
CCOC(=O)c1cccc(NC(=O)c2cc(-c3ccc(Cl)s3)nc3ccccc23)c1	Sm TGR block inconclusive (no result: AmpC no deterg)
Cc1ccc(CNc2ncnc3onc(-c4ccc(F)cc4)c23)cc1	none (no result: AmpC no deterg)
CCCN(C(=O)Cn1ncc2c1-c1ccccc1OC2)c1cccc(C)c1	none (no result: AmpC no deterg)
COc1ccc(-c2onc(C)c2C)cc1S(=O)(=O)N1CCN(c2cc(C)ccc2C)CC1	none (no result: AmpC no deterg)
CCCCn1c(SCC(=O)NCc2ccco2)nc2cc(S(N)(=O)=O)ccc21	Sm TGR block 50µM
COc1cccc(C2C(C(=O)c3ccc(C)o3)=C(O)C(=O)N2CCN2CCOCC2)c1 (configuration not stated)	none
Cc1nc(-c2ccccc2)sc1-c1ccc(SCC(=O)Nc2ccccc2)nn1	none (no result: AmpC no deterg)
O=S(=O)(Cc1cc(Sc2ccc(Cl)cc2)nc(-c2ccccc2)n1)c1ccccc1	none
OC1=C(O)c2nc3cc(F)ccc3nc21	Sm TGR block 13µM
C=CCNC1=C(Cl)C(=O)N(Cc2ccccc2)C1=O	Sm TGR block 40µM
Cc1cc(Br)ccc1NC(=O)CSc1c2c(nc3ccccc13)CCC2	none (no result: AmpC no deterg)
Cc1ccc(S(=O)(=O)c2nc(-c3ccccc3Cl)oc2N(C)C)cc1	none
CCn1c(=O)c2cc(C(=O)NCCCN3CCN(C)CC3)sc2c2ccccc21	none (no result: AmpC no deterg)
O=C1CC(SCCc2nc3ccccc3[nH]2)C(=O)N1c1ccc(Cl)cc1 (configuration not stated)	Sm TGR block inconclusive

Screening data (PubChem BioAssay)
